PTHR1 ag – activates the human parathyroid hormone receptor PTHR1 | HEK293 GP2 PTHR1 cells, GloSensor cAMP luminescence, 1 h | Potency, µM (highest dose often 115 µM), actives largely listed as activators | 0.075% of 410,000 active | AID 743266; also: nearly all actives have a fitted effect of over 55% in size
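HEK-293-derived GP2 cells expressing PTHR1 and a GloSensor cAMP reporter, 3,000/well, plated overnight, given luciferin plus IBMX (each 0.5 mM as added) for 1 h at 37 °C, then compound for 1 h at 37 °C. Luminescence was read after 15 min at room temperature.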
TRPML1 ag – activates the human TRPML1 channel; activation, % (test concentration not listed); TRPML1-expressing cells, Ca2+ dye fluorescence, FDSS; 0.12% of 410,000 active; Q9GZU1; in the data active = activation above about 50%; inconclusive = mostly about 30% to 49%
Target sequence (Q9GZU1 whole entry, looked up): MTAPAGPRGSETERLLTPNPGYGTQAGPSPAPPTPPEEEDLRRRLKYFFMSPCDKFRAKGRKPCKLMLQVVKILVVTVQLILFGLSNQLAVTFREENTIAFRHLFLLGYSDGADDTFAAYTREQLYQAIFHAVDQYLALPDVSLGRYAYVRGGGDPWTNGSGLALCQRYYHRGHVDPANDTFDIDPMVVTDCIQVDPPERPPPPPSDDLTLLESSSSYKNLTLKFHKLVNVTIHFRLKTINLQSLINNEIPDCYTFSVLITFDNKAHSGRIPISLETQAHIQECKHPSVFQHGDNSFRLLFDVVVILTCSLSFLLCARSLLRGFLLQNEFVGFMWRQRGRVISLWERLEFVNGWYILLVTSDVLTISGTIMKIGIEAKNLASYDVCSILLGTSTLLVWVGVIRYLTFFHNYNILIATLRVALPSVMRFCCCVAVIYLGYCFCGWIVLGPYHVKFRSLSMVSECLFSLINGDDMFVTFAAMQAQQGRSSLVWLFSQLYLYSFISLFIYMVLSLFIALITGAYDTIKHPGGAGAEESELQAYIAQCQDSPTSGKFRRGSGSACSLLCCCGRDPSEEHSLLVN
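Tetracycline-induced TRPML1-DL cells are seeded and incubated overnight before loading with a no-wash Ca2+ dye and quencher. Agonist activity is taken from the 110 s fluorescence read following compound pin-transfer on an FDSS, before EC80 54-4 challenge.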
GLP1R cytotox – cytotoxicity in counter-screen for GLP-1R inverse agonists; HEK293 cAMP-luciferase reporter cells, luminescence, 24 h; Potency, µM (series often up to 38.3 µM), actives largely listed as inhibitors; 0.13% of 410,000 active; AID 624418;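 also: loss of luciferase light is scored as toxicity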
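Luminescence readout: signal drop marks cytotoxicity. Plated cells grew 12 h at 37 °C, 5% CO2, received 23 nL compound for 24 h, then got luciferase reagent, read after 12 min at RT.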
TRPML1 inh – human mucolipin-1 channel inhibition. Q9GZU1. TRPML1-inducible cells, Ca2+ dye fluorescence, FDSS; active compounds read low; inhibition of EC80 agonist-evoked calcium signal. activity change, negative = inhibition, % (concentration not given with the values). 0.02% of 390,000 active. AID 624415; in the data active = activity change below about -50%; inconclusive = between about -30% and that limit;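 also: stimulus is agonist 54-4 at its EC80 concentration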
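Calcium fluorescence in TRPML1-DL cells induced overnight with Tet: a 110 s read after compound pin addition, then a 110 s antagonist read after challenge with 54-4 at 4 uM final (EC80).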
TRHR agonist-1 – agonists of human TRH receptor; P34981; TRHR cells, calcium flux fluo-8, FDSS agonist mode; activation, % at 2 µM; 0.18% of 360,000 active; AID 493084; in the data active = activation above about 30%
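In this calcium-flux screen, cells bearing human TRHR are dye-loaded with fluo-8, baselined for 10 cycles, then exposed to library compounds; positive kinetic calcium responses during the agonist phase mark hits, with TRH as control.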
TRHR enhancer-1 – allosteric enhancers of human TRH receptor | enhancement, % at 2 µM | TRHR cells, fluo-8 calcium fluorescence, EC20 TRH enhancement | 0.66% of 360,000 active | P34981; in the data active = enhancement above about 30%
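Enhancer read-out: after compound pinning and an initial kinetic agonist-mode read, an EC20 of TRH (10 nM final) was injected and fluo-8 calcium signal (Ex 480/Em 530) followed at 1 s/cycle for 100 cycles in TRHR-expressing cells.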
TRHR enhancer-2 – confirmation of human TRH receptor allosteric enhancers; activity change, negative = inhibition, % at 46.1 µM; TRH receptor cell assay, enhancer confirmation qHTS; 970 tested, under 10 active; shares compounds with TRHR enhancer-1;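 also: compound effect scored on response to added TRH at EC20 of 10 nM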
TRHR agonist-2 – confirmation of human TRH receptor agonists; TRHR-expressing cells, agonist activation read-out; 8% of 970 active; AID 493078; Potency, µM (titrated, usually from 46.1 µM), most hits filed as activators; shares compounds with TRHR enhancer-1; also: nearly all actives have a fitted effect of over 75% in size
Hits are given with their value. In the library only some 0.93% were active in any assay of this set; here they are far more common. Unless noted, calls follow the shape of the dose curve; as a rule, active = well fitted curve in the direction sought with a large enough effect; inconclusive = small, poorly fitted or top-dose-only effect, or another doubt; inactive = no such curve, though single readings can be large; an effect the other way counts as inactive or inconclusive.

For O=C(C1CC(=O)N(c2ccc3c(c2)OCCO3)C1)N1CCN(Cc2ccccc2F)CC1 (centres undefined) the results were PTHR1 ag inactive, TRPML1 ag inactive, GLP1R cytotox inactive, TRPML1 inh inactive, TRHR agonist-1 inactive, TRHR enhancer-1 48, TRHR enhancer-2 inactive and TRHR agonist-2 inactive.
For O=C(Cc1ccccc1)N1CCN(c2ccccc2F)CC1 the results were PTHR1 ag inactive, TRPML1 ag inactive, GLP1R cytotox inactive, TRPML1 inh inactive, TRHR agonist-1 inactive, TRHR enhancer-1 48, TRHR enhancer-2 inactive and TRHR agonist-2 inactive.
Screening CCOC(=O)c1cc(C#N)c(SC(C(=O)N2CCCCC2)c2ccccc2)nc1C (centres undefined) returned TRPML1 ag inactive.
For CCNc1nc(N2CCCN(C)CC2)nc2cc(OC)c(OC)cc12 the results were TRPML1 ag inactive.
Screening Cc1csc(NC(=O)c2sc3nc(-c4cccs4)ccc3c2N)n1 returned PTHR1 ag inactive, TRPML1 ag inconclusive, GLP1R cytotox inactive, TRPML1 inh inactive, TRHR agonist-1 51.2, TRHR enhancer-1 inactive, TRHR enhancer-2 inactive and TRHR agonist-2 10.3µM.
`Oc1ccc(Br)cc1C1C=C(c2ccc3c(c2)OCO3)NC(c2ccc(Br)cc2)N1` (centres undefined) gave TRPML1 ag inactive.
`CCC(=O)NC(c1ccc(C)s1)c1cc(Cl)c2cccnc2c1O` (centres undefined) gave TRHR agonist-1 inactive and TRHR enhancer-1 inactive.
Screening CC1=NN(c2ccc(C(=O)O)cc2)C(=O)CC1 returned PTHR1 ag inconclusive, TRPML1 ag inactive, GLP1R cytotox inactive, TRPML1 inh inactive, TRHR agonist-1 inactive, TRHR enhancer-1 44, TRHR enhancer-2 inactive and TRHR agonist-2 inactive.
Cc1ccc(OCCN2CCN(C)CC2)c([N+](=O)[O-])c1 was read as PTHR1 ag inactive, TRPML1 ag inactive, GLP1R cytotox inactive, TRPML1 inh inactive, TRHR agonist-1 inactive and TRHR enhancer-1 inactive.
Screening Cc1cccc(N(C(=O)c2snc(C(N)=O)c2N)C(C(=O)NC2CCCC2)c2ccncc2)c1 (centres undefined) returned PTHR1 ag inactive, TRPML1 ag inactive, GLP1R cytotox inactive, TRPML1 inh inactive, TRHR agonist-1 inactive, TRHR enhancer-1 42, TRHR enhancer-2 inactive and TRHR agonist-2 inactive.
For O=[N+]([O-])/C=C\c1ccc(N2CCCC2)c(F)c1 the results were PTHR1 ag inactive, TRPML1 ag inconclusive, GLP1R cytotox inactive, TRPML1 inh inactive, TRHR agonist-1 73, TRHR enhancer-1 inactive, TRHR enhancer-2 inactive and TRHR agonist-2 inconclusive.
For C[S+](C)CC(=O)c1ccc2ccccc2c1 the results were TRPML1 ag inactive.
For Cn1cc(CN2CCc3c([nH]c4ccccc34)C2C(C)(C)C)cn1 (centres undefined) the results were PTHR1 ag inactive, TRPML1 ag inactive, GLP1R cytotox inconclusive, TRPML1 inh inactive, TRHR agonist-1 inactive and TRHR enhancer-1 inactive.
`COc1ccc(CNCc2cccc3ccccc23)cc1` gave PTHR1 ag inactive, TRPML1 ag inactive, GLP1R cytotox inactive, TRPML1 inh inactive, TRHR agonist-1 inactive, TRHR enhancer-1 52, TRHR enhancer-2 inconclusive and TRHR agonist-2 inconclusive.
`C/C=C/c1ccc(OCCCNCC(C)O)c(OC)c1` (centres undefined) gave PTHR1 ag inactive, TRPML1 ag inactive, GLP1R cytotox inactive, TRPML1 inh inactive, TRHR agonist-1 inactive and TRHR enhancer-1 inactive.
For Cc1ccc(SC2=NS(=O)(=O)c3ccccc32)c(C)c1 the results were TRPML1 ag inactive.
`Cn1cc(S(=O)(=O)c2ccccc2)c(=O)c2cc(F)c(N3CCN(c4ccccc4)CC3)cc21` gave PTHR1 ag inactive, TRPML1 ag inactive, GLP1R cytotox inactive, TRPML1 inh inactive, TRHR agonist-1 inactive and TRHR enhancer-1 inactive.
COc1ccc(N2C(=O)CC(Sc3nc(C)cc(C)c3C#N)C2=O)cc1 (centres undefined) was read as PTHR1 ag inactive, TRPML1 ag inactive, GLP1R cytotox inactive, TRPML1 inh inactive, TRHR agonist-1 inactive, TRHR enhancer-1 41.4, TRHR enhancer-2 inactive and TRHR agonist-2 inactive.
Screening CCOC(=O)CN1N=C(c2ccc(Cl)cc2)CCC1=O returned PTHR1 ag inactive, TRPML1 ag inactive, GLP1R cytotox inactive, TRPML1 inh inactive, TRHR agonist-1 inactive, TRHR enhancer-1 41, TRHR enhancer-2 inactive and TRHR agonist-2 inactive.
Screening Cc1ccc(CNC(=O)CCc2c(C)nn(-c3ccc(N4CCOCC4)nn3)c2C)cc1 returned PTHR1 ag inactive, TRPML1 ag inactive, GLP1R cytotox inactive, TRPML1 inh inactive, TRHR agonist-1 inactive and TRHR enhancer-1 inactive.
For O=Cc1ccc(N2CCCC2)c([N+](=O)[O-])c1 the results were PTHR1 ag inactive, TRPML1 ag inactive, GLP1R cytotox inactive, TRPML1 inh inactive, TRHR agonist-1 inactive and TRHR enhancer-1 inactive.
`CCn1c(SCC(=O)Nc2cccc(C(C)=O)c2)nnc1C(C)C` gave PTHR1 ag inactive, TRPML1 ag inactive, GLP1R cytotox inactive, TRPML1 inh inactive, TRHR agonist-1 39, TRHR enhancer-1 inactive, TRHR enhancer-2 inactive and TRHR agonist-2 inactive.
For Cc1cc(=O)[nH]c2ccc(O)cc12 the results were TRPML1 ag inactive.
CCOC(=O)C1CCN(S(=O)(=O)c2ccc(OC)c(OC)c2)CC1 was read as PTHR1 ag inactive, TRPML1 ag inactive, GLP1R cytotox inactive, TRPML1 inh inactive, TRHR agonist-1 inactive and TRHR enhancer-1 inactive.
For Cc1cccc(NS(=O)(=O)c2ccc(C)c(C(=O)NCC(c3cccs3)N(C)C)c2)c1 (centres undefined) the results were PTHR1 ag inactive, TRPML1 ag inactive, GLP1R cytotox inactive, TRPML1 inh inactive, TRHR agonist-1 inactive, TRHR enhancer-1 42, TRHR enhancer-2 inactive and TRHR agonist-2 inactive.
Screening COc1ccc(-n2ncc(C(C)NS(=O)(=O)c3ccc(C(C)=O)cc3)c2C)cc1 (centres undefined) returned PTHR1 ag inactive, TRPML1 ag inactive, GLP1R cytotox inactive, TRPML1 inh inactive, TRHR agonist-1 inactive and TRHR enhancer-1 inactive.
`COc1ccc(CN(Cc2ccccc2)C(=O)c2ccncc2)cc1COc1ccc(NC(C)=O)cc1` gave TRPML1 ag inactive.
